# Laboratory results as given in PMC11006913.
# Positions count from the first letter of the chain named.
# Tests used:
# Experiment in all cases: PBM; 200 nM protein, PBS
# Conditions in all cases: dsDNA, one strand shown
# SIX6 [1] = biological target: T1, SIX6 (Homo sapiens, UniProt O95475 114-200, L167M)
# T1 sequence: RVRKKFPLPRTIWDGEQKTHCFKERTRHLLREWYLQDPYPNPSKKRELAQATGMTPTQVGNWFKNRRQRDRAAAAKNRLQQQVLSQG
# SIX6 [2] = biological target: T2, SIX6 (Homo sapiens, UniProt O95475 114-200, L143M)
# T2 sequence: T1 sequence with L30M, M54L
# SIX6 [3] = biological target: T3, SIX6 (Homo sapiens, UniProt O95475 114-200, L143I)
# T3 sequence: T1 sequence with L30I, M54L
# SIX6 [4] = biological target: T4, SIX6 (Homo sapiens, UniProt O95475 114-200, T165I)
# T4 sequence: T1 sequence with T52I, M54L
# PAX4 [5] = biological target: T5, PAX4 (Homo sapiens, UniProt O43316 9-242)
# T5 sequence: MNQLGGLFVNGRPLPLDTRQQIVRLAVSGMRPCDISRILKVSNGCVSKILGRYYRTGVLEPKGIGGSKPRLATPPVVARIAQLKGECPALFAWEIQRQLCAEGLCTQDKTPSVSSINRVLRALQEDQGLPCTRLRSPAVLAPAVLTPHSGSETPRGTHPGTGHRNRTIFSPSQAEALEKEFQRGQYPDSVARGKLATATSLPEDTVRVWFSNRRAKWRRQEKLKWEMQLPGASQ
# PAX4 [6] = biological target: T6, PAX4 (Homo sapiens, UniProt O43316 9-242, F177V)
# T6 sequence: T5 sequence with F169V
# PAX4 [7] = biological target: T7, PAX4 (Homo sapiens, UniProt O43316 9-242, F177Y)
# T7 sequence: T5 sequence with F169Y
# PAX4 [8] = biological target: T8, PAX4 (Homo sapiens, UniProt O43316 9-242, R227W)
# T8 sequence: T5 sequence with R219W
# NKX2-4 = biological target: T9, NKX2-4 (Homo sapiens, UniProt Q9H2Z4 175-261)
# T9 sequence: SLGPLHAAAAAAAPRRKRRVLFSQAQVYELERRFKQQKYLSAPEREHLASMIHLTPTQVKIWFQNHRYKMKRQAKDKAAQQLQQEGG
sequence,measurement,setting,value
TATATCCA,binding signal,SIX6 [1],"10.7 upbm affinity estimate (log intensity, higher = more binding, comparable within an allelic series)"
CCGTATCG,binding signal,SIX6 [1],"9.97 upbm affinity estimate (log intensity, higher = more binding, comparable within an allelic series)"
ATATACCC,binding signal,SIX6 [1],"11.1 upbm affinity estimate (log intensity, higher = more binding, comparable within an allelic series)"
same,binding signal,SIX6 [2],"10.9 upbm affinity estimate (log intensity, higher = more binding, comparable within an allelic series)"
same,binding signal,SIX6 [3],"10.4 upbm affinity estimate (log intensity, higher = more binding, comparable within an allelic series)"
same,binding signal,SIX6 [4],"11 upbm affinity estimate (log intensity, higher = more binding, comparable within an allelic series)"
ACTGATGC,binding signal,PAX4 [5],"10.6 upbm affinity estimate (log intensity, higher = more binding, comparable within an allelic series)"
same,binding signal,PAX4 [6],"9.94 upbm affinity estimate (log intensity, higher = more binding, comparable within an allelic series)"
same,binding signal,PAX4 [7],"10 upbm affinity estimate (log intensity, higher = more binding, comparable within an allelic series)"
same,binding signal,PAX4 [8],"10 upbm affinity estimate (log intensity, higher = more binding, comparable within an allelic series)"
GTATCGAC,binding signal,SIX6 [1],"9.96 upbm affinity estimate (log intensity, higher = more binding, comparable within an allelic series)"
CATATCGA,binding signal,SIX6 [1],"10.2 upbm affinity estimate (log intensity, higher = more binding, comparable within an allelic series)"
ATCTATAC,binding signal,SIX6 [1],"10.7 upbm affinity estimate (log intensity, higher = more binding, comparable within an allelic series)"
same,binding signal,SIX6 [3],"10.4 upbm affinity estimate (log intensity, higher = more binding, comparable within an allelic series)"
same,binding signal,PAX4 [7],"10.4 upbm affinity estimate (log intensity, higher = more binding, comparable within an allelic series)"
GGGATATA,binding signal,SIX6 [1],"10.8 upbm affinity estimate (log intensity, higher = more binding, comparable within an allelic series)"
CCAATCAG,binding signal,PAX4 [5],"10.5 upbm affinity estimate (log intensity, higher = more binding, comparable within an allelic series)"
same,binding signal,PAX4 [6],"9.65 upbm affinity estimate (log intensity, higher = more binding, comparable within an allelic series)"
same,binding signal,PAX4 [7],"9.83 upbm affinity estimate (log intensity, higher = more binding, comparable within an allelic series)"
same,binding signal,PAX4 [8],"9.74 upbm affinity estimate (log intensity, higher = more binding, comparable within an allelic series)"
TTAGTCAA,binding signal,PAX4 [5],"10.9 upbm affinity estimate (log intensity, higher = more binding, comparable within an allelic series)"
same,binding signal,PAX4 [6],"10.1 upbm affinity estimate (log intensity, higher = more binding, comparable within an allelic series)"
same,binding signal,PAX4 [7],"10.2 upbm affinity estimate (log intensity, higher = more binding, comparable within an allelic series)"
same,binding signal,PAX4 [8],"10.2 upbm affinity estimate (log intensity, higher = more binding, comparable within an allelic series)"
CGTATCAG,binding signal,SIX6 [1],"10.2 upbm affinity estimate (log intensity, higher = more binding, comparable within an allelic series)"
GTTAACCA,binding signal,PAX4 [5],"10.5 upbm affinity estimate (log intensity, higher = more binding, comparable within an allelic series)"
same,binding signal,PAX4 [6],"9.85 upbm affinity estimate (log intensity, higher = more binding, comparable within an allelic series)"
same,binding signal,PAX4 [7],"9.89 upbm affinity estimate (log intensity, higher = more binding, comparable within an allelic series)"
same,binding signal,PAX4 [8],"9.96 upbm affinity estimate (log intensity, higher = more binding, comparable within an allelic series)"
CACGTATC,binding signal,SIX6 [1],"10.2 upbm affinity estimate (log intensity, higher = more binding, comparable within an allelic series)"
CGTATCGA,binding signal,SIX6 [1],"10 upbm affinity estimate (log intensity, higher = more binding, comparable within an allelic series)"
AGTGCGTG,binding signal,NKX2-4,"11.3 upbm affinity estimate (log intensity, higher = more binding, comparable within an allelic series)"
CGTTATGC,binding signal,PAX4 [5],"10.3 upbm affinity estimate (log intensity, higher = more binding, comparable within an allelic series)"
same,binding signal,PAX4 [8],"9.97 upbm affinity estimate (log intensity, higher = more binding, comparable within an allelic series)"
GGGGTATA,binding signal,SIX6 [1],"10.7 upbm affinity estimate (log intensity, higher = more binding, comparable within an allelic series)"
ATTTTGGA,binding signal,PAX4 [5],"10.5 upbm affinity estimate (log intensity, higher = more binding, comparable within an allelic series)"
same,binding signal,PAX4 [7],"10 upbm affinity estimate (log intensity, higher = more binding, comparable within an allelic series)"
